Screening data from PubChem.
KCNQ2 pot: potentiators of rat KCNQ2 potassium channel. O88943. CHO-K1 KCNQ2, FluxOR thallium flux fluorescence; hits give high values. B-score at 10 µM. 310,000 compounds, 0.54% hits. AID 2239;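 active = fluorescence ratio B-score at least 3 SD of library B-scores, with initial fluorescence B-score within 3 of them, cut at about 5.3 in these data; same plate scores as AID 2156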;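 also: B-score of peak minus minimum over baseline fluorescence ratio after K+ and Tl+ stimulus; positive B-score means potentiation of KCNQ2 with more thallium influx and brighter signal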
KCNQ2 block: blocks the rat KCNQ2 potassium channel. O88943. CHO-K1 KCNQ2, FluxOR thallium flux, 20 min; hits give low values. B-score at 10 µM. 310,000 compounds, 1.1% hits;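 active = fluorescence ratio B-score at most minus 3 library SDs, with starting brightness B-score within 2 library SDs, cut at about -5.5 in these data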
Large screens that a line does not name were inactive. Sampled rows, rich in hits. Any-hit rate of the full collection: about 1.6%.

Cc1noc(C)c1COc1cccc(C(=O)OCC(=O)NCCN2C(=O)CSC2=O)c1	KCNQ2 pot 8.35
COc1ccccc1N1CCNC(C)C1=O (centres undefined)	none (no result: KCNQ2 pot)
Cc1ccc(S(=O)(=O)N(C)CCCC(=O)Nc2ccc(C)cc2C)cc1	KCNQ2 pot 6.2
Cc1cccc(C)c1NC(=O)C(=O)NCC1CCCN1S(=O)(=O)c1cccs1 (centres undefined)	none
COc1ccc(C2=NS(=O)(=O)N(C)C(C(=O)Nc3ccc(C(C)=O)cc3)=C2)cc1OC	none
CC1(C)CN(c2cccc(Br)c2)C1=O	none
CC(CCc1ccco1)N(C)S(=O)(=O)c1csc(C(N)=O)c1 (centres undefined)	none
CCOC(=O)CCSc1nc(C)cc(C(F)(F)F)c1C#N	KCNQ2 block -5.7
CC(C)(C)OC(=O)N[C@@H](Cc1ccccc1)C(=O)N1CCC(C(=O)N[C@@H](Cc2c[nH]c3ccccc23)C(=O)O)CC1	none (no result: KCNQ2 pot)
Cc1ccc(S(=O)(=O)n2c(C)nc3ccccc32)cc1	KCNQ2 block -7.28
O=C(NC(=S)NCc1cccnc1)c1cc2ccccc2o1	none
Cc1onc(-c2ccccc2)c1C(=O)Nc1ccc(Br)cc1Cl	none (no result: KCNQ2 pot)
CC(C)(CO)NCc1ccccc1OCC(=O)Nc1ccccc1	none (no result: KCNQ2 pot)
Cc1ccc(C)c(S(=O)(=O)Nc2ccc(O)cc2)c1	none
O=Nc1c(O)n(Cc2cccc(Cl)c2)c2ccccc12	none (no result: KCNQ2 pot)
CCCc1nc(NCc2ccccc2)c(C#N)c2c1CCCC2	none (no result: KCNQ2 pot)
CCOC(=O)Cc1csc(NC(=O)CSc2nc(=O)[nH]c3c2CCCC3)n1	none (no result: KCNQ2 pot)
CCCNS(=O)(=O)/C=C/c1ccccc1	none
OC(c1ccc(F)cc1)(C1CCCCC1)C(CN1CCOCC1)c1ccccc1 (centres undefined)	KCNQ2 block -5.7
O=C(Nc1ccc2[nH]c(=S)sc2c1)c1ccccc1	KCNQ2 pot 15.5
Cc1ccc(-c2csc3nc[nH]c(=S)c23)cc1	KCNQ2 pot 14
COc1cccc(C(=O)Nn2c(-c3cccs3)nc3ccccc3c2=O)c1OC	KCNQ2 block -6.36
CCC1Oc2ccc(C)cc2N(Cc2cccc(C)c2)C1=O (centres undefined)	KCNQ2 block -5.89
O=C(c1ccc(Cl)c(Cl)c1)N(Cc1ccco1)c1ccc(O)cc1	KCNQ2 block -6.39
COc1ccc(C(CNC(=O)C(C)Oc2ccc(Br)cc2)N2CCOCC2)cc1 (centres undefined)	none (no result: KCNQ2 pot)
O=Nc1c(O)n(Cc2c(Cl)cccc2Cl)c2ccccc12	none
Cc1ccc(NC(=O)c2cc(C)nc3ccccc23)cc1	none
CC1(c2ccc3ccccc3c2)NC(=O)N(CC(=O)N2CCN(c3ccccc3O)CC2)C1=O (centres undefined)	none
CCc1ccc(Sc2cc(C(=O)NCCN3CCOCC3)c3ccccc3n2)cc1	KCNQ2 block -5.7
CC(C)OCCCn1c(=O)c2ccccc2n2c(CCC(=O)NC3CCN(Cc4ccccc4)CC3)nnc12	KCNQ2 block -6
COc1cccc(/C=N/n2c(=S)n(C)c3cc(C)c(C)cc32)c1OC	KCNQ2 block -6.13
Cc1cc(C)c(C)c(S(=O)(=O)NCCCn2ccnc2)c1C	none (no result: KCNQ2 pot)
COC(=O)CC1COc2ccccc2N1C(=O)c1ccc(Br)cc1 (centres undefined)	none (no result: KCNQ2 pot)
Cc1ccc(NS(=O)(=O)c2ccc(C(=O)OCC(=O)NCC3CCCO3)cc2)cc1 (centres undefined)	none (no result: KCNQ2 pot)
C/C(=N\NC(=O)c1c(Cl)cnn1C)c1ccc(NC(=O)c2ccc(Br)o2)cc1	none
Cn1c(-c2ccc(F)cc2)cnc1NCc1ccc(C#N)cc1	none (no result: KCNQ2 pot)
Cc1cc(=O)c2cc(C(=O)c3ccccc3)ccc2[nH]1	none (no result: KCNQ2 pot)
CCOC(=O)C1(CCOc2ccccc2)CCN(Cc2cccc3nonc23)CC1	KCNQ2 block -6.2
O=C(c1ccc2oc(Cc3ccc(Cl)cc3)nc2c1)N1CCCCC1CCO (centres undefined)	none
Cc1nn(C)c(NC(=O)c2ccccc2Cl)c1Cl	none
O=C(/C(=C/c1ccc(Cl)cc1)c1nc2ccccc2[nH]1)c1cccs1	KCNQ2 block -6.31
CN(C)c1cc(Nc2ccc(O)cc2)c([N+](=O)[O-])c2nonc12	none (no result: KCNQ2 pot)
N#Cc1ccccc1NC(=O)CSC1=Nc2ccccc2C2CC=NN12 (centres undefined)	none (no result: KCNQ2 pot)
Cc1cc(C)c2[nH]c(=O)c(C(c3nnnn3CC3CCCO3)N3CCC(C)CC3)cc2c1 (centres undefined)	none (no result: KCNQ2 pot)
C=CCN1C(=O)c2ccccc2NC1c1cc(Br)cs1 (centres undefined)	none (no result: KCNQ2 pot)
Cc1ccc(C(=O)OCC(=O)NNC(=O)c2ccc([N+](=O)[O-])cc2)o1	none
